Assay outcomes (PubChem)
Hits are enriched below; roughly 5.4% of the tested compounds scored in any of these assays.
ALR H2O2 inh = inhibitors of human sulfhydryl oxidase ALR. P55789. purified ALR, DTT oxidation, H2O2 HRP-luminol luminescence. inhibition, % (no concentration beside the values). 3.8% of 290,000 active. AID 485317;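 active = mean replicate inhibition above about 79%, with every replicate also reaching it, limit read from the data; inconclusive = only one of the two criteria met; inactive = mean below limit and not every replicate reaching it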
Target sequence (P55789 whole entry, looked up): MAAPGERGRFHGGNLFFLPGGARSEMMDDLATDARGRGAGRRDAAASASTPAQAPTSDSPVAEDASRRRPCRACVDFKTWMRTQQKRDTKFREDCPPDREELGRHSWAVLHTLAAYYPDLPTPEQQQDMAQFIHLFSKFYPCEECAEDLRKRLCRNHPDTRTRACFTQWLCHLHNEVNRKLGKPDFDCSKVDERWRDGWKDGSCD
PP5 inh = PP5 (human) phosphatase inhibition. purified PP5c, OMFP substrate fluorescence. inhibition, % at 6.7 µM. 0.18% of 320,000 active. AID 1987;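 active = inhibition above the campaign's mean inhibition across all tested compounds plus 3 SD, cut at about 9.5% in these data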;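 note: 0% = DMSO only and 100% = 100 µM cantharidin control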
PP1 inh = PP1-alpha (human) inhibition in PP5 counter-screen; P62136; purified PP1alpha, OMFP fluorescence; inhibition, % at 6.7 µM; 0.9% of 320,000 active;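 active = inhibition above the mean inhibition of all tested compounds plus 3 SD, computed separately for each screening campaign, cut at about 15% in these data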
Target sequence (P62136 whole entry, looked up): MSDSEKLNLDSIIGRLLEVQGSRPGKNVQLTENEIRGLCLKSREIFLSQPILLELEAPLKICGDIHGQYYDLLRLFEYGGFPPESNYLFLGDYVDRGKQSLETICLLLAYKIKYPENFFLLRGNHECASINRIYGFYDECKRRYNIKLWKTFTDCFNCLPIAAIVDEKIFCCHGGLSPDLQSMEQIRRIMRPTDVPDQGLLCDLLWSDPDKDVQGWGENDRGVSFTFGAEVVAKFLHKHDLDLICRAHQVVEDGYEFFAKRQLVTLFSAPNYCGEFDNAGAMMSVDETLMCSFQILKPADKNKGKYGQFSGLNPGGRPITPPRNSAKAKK
Calb FLC = C. albicans growth modulation with fluconazole; 0.57% of 300,000 active; C. albicans CaCi-2 (fluconazole-resistant clinical isolate) + fluconazole, Alamar Blue growth, 48 h; growth inhibition, % (test concentration not listed);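 active = growth inhibition above about 58% in most replicates, limit read from the data, passing the limit was not always enough; inconclusive = exactly half the replicates above a set limit; inactive = most replicates below a set limit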;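 note: all wells also contain fluconazole at 8 µg/ml as a sub-toxic cotreatment; 0% = median of DMSO wells and 100% = median of geldanamycin control wells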
CSC inhib = cancer stem cell inhibition. cancer stem cell-like cells viability, luminescence. inhibition, % at 7.5 µM. 1.1% of 300,000 active. AID 2717; in the data active = inhibition above about 75%; inconclusive = no clear call, values can overlap the other calls; tested in HMLE shEcad cells
An asterisk follows results filed as active; u = inconclusive; x = no result shown; ! = a repeat was not active.

SMILES	ALR H2O2 inh	PP5 inh	PP1 inh	Calb FLC	CSC inhib
CCOC(=O)C1=C(O)/C(=C/c2cccc(OC)c2O)N=C1C	78*	2	-1	0	-9
CC(C)(C)OC(=O)C[C@H]1C/C=C\C[C@@H](CC(=O)N(CCO)Cc2ccccc2)C(=O)N[C@@H](c2ccccc2)COC1=O	-5	x	x	x	-18
COc1ccc(Nc2c3c(nc4ccccc24)CCC3)c(OC)c1	99*	-1	0	-2	15
COC(=O)c1sc(-c2cccs2)cc1NC(=O)/C=C/C(=O)O	98*	1	-4	8	13
Nc1ccc(-c2nc3ccc(N)cc3s2)cc1	99*	1	-5	-2	25
Cc1ccc(S(=O)(=O)Nc2ccccc2C(=O)Nc2ccc(S(=O)(=O)Nc3nccc(C)n3)cc2)cc1	x	1	7	-25	-3
C=CCn1c(CNc2ccc(C)cc2)nnc1SCC(=O)N/N=C/c1ccc(O)cc1O	x	1	5	6	106*
Cc1ccc(CSc2ccc3nnc(-c4ccccn4)n3n2)cc1	x	0	16*	-30	-5
CCN(C=NC1=NN(c2cccc(C(F)(F)F)c2)CC1)CC	94*	2	2	-3	x
COC(=O)c1cccc(NC(=O)Nc2ccc(Cl)c(Cl)c2)c1	-4	8	-3	-48	97*
Cc1ccc(/C=[N+](\[O-])c2ccc(N(C)C)cc2)c2nsnc12	x	x	x	97*	x
CC1CCCC(NC(=O)COC(=O)c2ccc(Br)o2)C1C (centres undefined)	-8	x	x	x	-3
COc1ccc(CNC(=O)c2cccnc2Sc2ccc(C)c(C)c2)cc1	x	1	-1	2	-5
O=C(O)CSCC(=O)Nc1cc(C(F)(F)F)ccc1Cl	-16	0	-2	7	-5
O=[N+]([O-])c1ccc(O)c(-c2nc(-c3ccccc3)c(-c3cccs3)[nH]2)c1	1	1	-1	16	100*
Cc1ccc(SC(=O)c2c([N+](=O)[O-])c(C)nn2C)cc1	x	-1	-5	-11	16
O=S(=O)(c1ccc(Cl)cc1)N1CCN2CCCC2C1 (centres undefined)	-10	-1	-5	-17	-5
NCCc1nnc(SCC(N)=O)o1	-7	-3	6	9	17
COc1cccc(-c2sc3ccccc3c2-c2ccc(OCCN3CCCCC3)cc2)c1	7	x	x	x	104*
O=C1NC(=S)S/C1=C\c1cc2ccccc2nc1N1CCCCC1	97*	-1	1	9	114*
Cc1cc(C)c2[nH]c(=O)c(CN(CC3CCCO3)C(=O)C3CCCO3)cc2c1 (centres undefined)	-1	1	-6	4	2
CCCCC(=O)Nc1ccc(C(=O)Nc2ccc(S(=O)(=O)Nc3nccc(C)n3)cc2)cc1	-1	2	-1	28	-8
O=C(O)CSC1CC(=O)N(c2ccc(Cl)c(Cl)c2)C1=O (centres undefined)	98*	3	-3	-4	-23
O=C(NNC(=S)NC(=O)c1ccccc1)c1ccc(O)cc1	99*	1	-2	0	8
Cc1ccc(NC(=O)CSc2nncc3ccccc23)cc1	99*	1	-8	0	11
SMILES	ALR H2O2 inh	PP5 inh	PP1 inh	Calb FLC	CSC inhib
CCOc1ccc(-c2nc(CSCC(=O)NC3CCCc4ccccc43)c(C)o2)cc1 (centres undefined)	96*	-1	-4	-11	2
COc1ccc(OC)c(NC(=O)CN(C)S(=O)(=O)c2ccc3nc(C)sc3c2)c1	-14	2	-3	-12	5
Cc1c(NC(=O)CN2C(=O)NC(C)(c3ccccc3Cl)C2=O)c(=O)n(-c2ccccc2)n1C (centres undefined)	1	-1	-3	-1	-9
Cc1onc(-c2ccccc2)c1C(=O)NC(=S)NNC(=O)c1cccnc1	17	-11	6	100*	19
COC(=O)C(C)Sc1nnc(Cc2cc(=O)[nH]c(=O)[nH]2)n1-c1cccc(OC)c1 (centres undefined)	27	0	-3	1	0
COc1cc(-n2c(-c3ccccc3)n[nH]c2=S)c(OC)cc1Cl	79*	1	-4	28	-9
N#CC1=C(N)NC(=S)C(C(N)=O)C1c1ccccc1F (centres undefined)	84*	-2	6	0	6
O=C(CSc1ccc(Cl)cc1)Nn1cnnc1	x	0	0	2	-8
COCCCNC(=O)c1cc(C(=O)Cc2ccccc2)c[nH]1	-4	1	0	12	-6
CS/C(=C\[N+](=O)[O-])Nc1ccc(F)cc1	20	0	2	-3	-28
CCCCC(=O)OCC(=O)Nc1cccc(S(=O)(=O)NC2=NCCCCC2)c1	-18	3	-6	-10	-21
CCOc1ccc(NC(=O)NNC(=O)c2cc3ccccc3cc2O)cc1	1	-2	10	86*	-3
Cc1ccc(S(=O)(=O)NNC(=O)c2ccc(F)cc2)cc1	30	-8	-6	20	-9
CCC(=O)NC(c1ccc(Cl)cc1Cl)c1ccc2cccnc2c1O (centres undefined)	-3	2	15	107*	104*
NC(=O)c1ccsc1NC(=O)c1nc(-c2ccccc2)n(-c2ccccc2)n1	86*	1	2	18	7
Cc1ccc(-c2nc(CS(=O)CC(=O)N3CCN(c4ccccc4)CC3)c(C)o2)cc1 (centres undefined)	98*	0	-3	4	-1
O=c1cc(-c2ccc(O)c(O)c2)oc2cc(O[C@@H]3O[C@H](CO)[C@@H](O)[C@H](O)[C@H]3O)cc(O)c12	99*	x	x	x	-3
CCOC(=O)CSc1nc2ccc(N3CCOCC3)cc2c(=O)n1Cc1ccccc1	-32	1	4	30	44
CCOC(=O)C1CCCN(S(=O)(=O)c2ccc3c4c(cccc24)C(=O)N3CC)C1 (centres undefined)	-16	3	0	x	-15
O=C(Nc1ccc(Br)cc1)N1CCCCCCC1	-7	0	-2	-2	-9
Cc1ccc2c(CN(C)Cc3cccc(Cl)c3)cc(=O)oc2c1C	x	3	5	8	x
COc1cc2c(-c3ccc(O)cc3)nc3c(c(C)nn3-c3ccccc3)c2cc1OC	6	2	-6	x	88*
Cc1cc2c(N3CCCCC3C)ncnc2s1 (centres undefined)	97*	0	1	-13	-10
N#C/C(=N\O)c1nc(-c2ccccc2)cs1	89*!	1	0	34	-2
CCOc1cc(/C=C(\C#N)C(=O)Nc2cccc(C(=O)O)c2)ccc1OCc1ccccc1Cl	11	3	1	18	5
